ugtP null kill – growth inhibition of S. aureus ugtP deletion strain. 330,000 compounds, 0.54% hits. S. aureus RN4220 ugtP deletion, OD600 growth, 16 h. growth inhibition, % (no concentration beside the values); in the data active = growth inhibition above about 68%
Sa RN4220 lethal – S. aureus RN4220 growth inhibition; AID 1259311; OD600, 16 h; inhibition, % (concentration not given with the values); 330,000 compounds, 0.33% hits; in the data active = inhibition above about 85%
PrPC surface inh – inhibitors of human cell surface prion protein PrPC; P04156; TR-FRET read-out; inhibition, % at 13.8 µM; 370,000 compounds, 0.43% hits; in the data active = inhibition above about 24%
BJeLR lethal – BJeLR cell viability loss; BJeLR (HRASV12) viability, CellTiter-Glo ATP luminescence, 48 h; inhibition, % (no concentration beside the values); 300,000 compounds, 0.17% hits; in the data active = inhibition above about 50%
Hits are given with their value; n = inactive; x = no result given. Shown are actives, neighbours in structure and some others; about 0.95% of the full set was active somewhere.

SMILES | ugtP null kill | Sa RN4220 lethal | PrPC surface inh | BJeLR lethal
NC(=O)C(=NOC(=O)c1ccco1)c1nc(-c2ccc(Br)cc2)cs1 | 93 | n | x | x
COc1cc(/C=C/c2nc3ccccc3c(=O)n2-c2ccccc2O)ccc1O | 99.4 | 93.0 | n | n
NS(=O)(=O)c1ccc(-c2ccc(C=NNC(=O)c3ccccc3O)o2)cc1 | n | n | x | x
NC(=O)NN=Cc1ccc(OCc2cccc(Cl)c2)cc1 | n | n | x | x
Cc1ccc(Nc2c(-c3ccccn3)nc3ccc(C)cn23)cc1 | 95 | 100 | n | n
O=C(Nc1nc2ccccc2[nH]1)c1ccccc1F | n | n | n | 85.1
O=C(Nc1cccc(Cl)c1)OCCN1CCCC12CCC(c1ccccc1)CC2 (configuration not stated) | x | x | n | x
COc1ccc(C=NNC(=O)c2cc(O)c(O)c(O)c2)cc1COc1ccc(C(=O)OCC(C)C)cc1 | 98.7 | n | x | x
CCCN(CC(=O)Nc1cc(Cl)cc(Cl)c1)CC(=O)Nc1ccc(F)c(F)c1F | 91 | 89 | n | n
COCc1c(C(C)C)nc(C(C)C)c(/C=C/[C@@H](O)C[C@@H](O)CC(=O)O)c1-c1ccc(F)cc1 | x | x | x | 72
CC(=O)Nc1sc2c(c1-c1nc3ccccc3s1)CN(C(C)C)C2 | x | x | n | x
N#CC(=CC=Cc1ccccc1)c1nc(-c2ccc3c(c2)OCO3)cs1 | n | n | x | x
Cc1cc2cc(CNC(=O)c3ccc(Br)o3)ccc2n1C | n | n | n | n
O=S(=O)(c1ccc(C(F)(F)F)cc1)N1CCCc2nc(-c3ccccc3)ccc21 | x | x | n | x
O=C1SC(Cc2ccccc2)C(=O)N1c1ccccc1 (configuration not stated) | n | n | n | 89
Cc1ccccc1NS(=O)(=O)c1ccc2c(c1)NC(=O)CCS2 | n | 89 | n | n
CS(=O)(=O)c1nc(-c2ccccc2)cc(C(F)(F)F)n1 | x | x | 29 | n
COc1cccc(N2CCN(c3ncnc4c3cnn4-c3ccc(C)cc3C)CC2)c1 | n | n | 34 | n
Cc1ccc(-n2[nH]c(C)c(C=NN3C(=O)c4cccc5cccc(c45)C3=O)c2=O)cc1 | n | n | x | x
Cc1ccn2c(=O)nc(SCc3cccc(C(F)(F)F)c3)nc2c1 | n | n | n | n
Cc1ccc(N/C(N)=N/c2nc(C)cc(N3CCCCC3)n2)c(C)c1 | n | n | 45.1 | n
CC1NS(=O)(=O)C2CC3C=C[C@]2(O3)C1OC(=O)c1ccc(C(C)(C)C)cc1 (some centres not stated) | n | n | x | x
COc1ccc(C(=O)NN=C(C)Cn2nc([N+](=O)[O-])cc2C)cc1 | n | n | x | x
COc1cc(C(=O)Nc2ccc3c(c2)nc(C)n3C)cc(OC)c1OC | n | n | n | n
CN(N=Cc1ccccc1Cl)c1ncc(Cl)cc1C(F)(F)F | 85 | n | x | x
SMILES | ugtP null kill | Sa RN4220 lethal | PrPC surface inh | BJeLR lethal
O=C(CCl)N1c2ccccc2Oc2ccc3ccccc3c21 | 99 | 90 | n | x
CC(C)(C)CCN1C[C@@H]2C(CNC(=O)c3cc(Cl)cc(Cl)c3)[C@@H]2C1 (some centres not stated) | x | x | n | x
O=[N+]([O-])c1ccc(O)c(C=NNc2nn[nH]n2)c1 | 87 | 95 | x | x
Cn1cc(C=NNC(=O)c2ccccc2O)c2ccccc21 | n | n | x | x
Cc1ccc(-c2csc(-c3c[nH]c4ccccc34)n2)c(C)c1 | 95 | n | n | n
Oc1ccc(C=NNc2ccc(C(F)(F)F)cn2)cc1 | n | n | x | x
Cc1c(CC(=O)N[C@@H](C)C(=O)O)c(=O)oc2c(C)c3occ(-c4ccccc4)c3cc12 | 100 | 94 | n | n
COc1cc(C=C2SC(=NCc3ccccc3)N(Cc3ccccc3)C2=O)ccc1O | n | n | x | x
CON=C(c1nonc1N)N1CCN(c2ccc([N+](=O)[O-])cc2Cl)CC1 | n | n | x | x
CCN(CC)c1ccc(C=NN2CCN(c3ccccc3OC)CC2)cc1 | n | n | x | x
C/C(C=NNC(=O)c1nnn(-c2nonc2N)c1C)=C\c1ccccc1 | n | n | x | x
CCCCOc1ccc(CN=C(N)N)cc1Cl | 100 | n | n | n
O=C(COc1ccccc1[N+](=O)[O-])NN=Cc1ccccn1 | n | n | x | x
COc1ccccc1Nc1nc(N)nc(CCl)n1 | x | x | n | n
CC1C2Cn3c(nc4ccccc43)C1N(C1CCCCC1)O2 (configuration not stated) | n | n | x | x
CC(CC(=O)Nc1ccc2c(c1)OCCO2)=NNC(=O)c1ccc([N+](=O)[O-])cc1Cl | n | n | x | x
CCOCCOC(=O)c1[nH]c2c(c1C)C(=O)CC(c1cccs1)C2 (configuration not stated) | n | n | n | 65
COC(=O)C1=C(c2ccc(Cl)c(C(F)(F)F)c2)CC2CCC1N2C(=O)NCc1cc(C)oc1C(F)(F)F (configuration not stated) | n | n | x | x
